The supplement of paper PMC6805474

Key:
[1] = system: Schistosoma mansoni schistosomula (LE); experiment: XTT viability relative to DMSO control; higher = more viable (less active); settings: 72 h; 10 µM
Protocol: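 XTT/PMS was then added for a further 24 h (72 h total) and A450 was read. % viability = (sample - heat-killed control)/(DMSO control - heat-killed control) x 100, from duplicate wells in two independent experiments.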

[2] = system: Schistosoma mansoni schistosomula (NMRI); experiment: phenotypic severity score (0-4); higher = more antischistosomal effect, active = 2 or more; settings: 10 µM
[3] = system: Schistosoma mansoni schistosomula (Liberian); experiment: drug effect (1 - score/DMSO control score) (fraction); higher = more antischistosomal effect, active = 0.5 or more; extreme values may be limits of the assay; settings: 10 µM
In short: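 Liberian-strain Schistosoma mansoni schistosomula, mechanically transformed from cercariae and pre-incubated at least 12 h, were exposed in duplicate (50 per well, flat-bottom 96-well plates) to 10 µM compound in Medium 199 with 5% FCS at 37 °C, 5% CO2, with 0.1% DMSO control wells. Wells were scored visually (10×) at 24, 48 and 72 h on a quarter-point scale from 3 (normal) to 0 (dead). Drug effect was derived from the mean test-well score relative to the mean DMSO-control score. Negative values were set to zero, and plates were valid only if control wells averaged at least 2.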
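Wherever phenotypic severity score (0-4) is given: visual microscopic scoring of shape, motility and density changes versus 0.5% DMSO solvent controls, one point per descriptor, degeneracy or death scored 4, mean of duplicate wells.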

| SMILES | XTT viability [1] [%] | phenotypic severity score ([2]; 24 h) | phenotypic severity score ([2]; 48 h) | phenotypic severity score ([2]; 72 h) | drug effect ([3]; 24 h) | drug effect ([3]; 48 h) | drug effect ([3]; 72 h) |
| --- | --- | --- | --- | --- | --- | --- | --- |
| N#Cc1ccc(-c2cnc(N)c(-c3ccc(C(N)=O)cc3)n2)cc1 | 113 | 2 (active) | 2 (active) | 4 (active) | 0.027 (inactive) | 0.333 (inactive) | 0.5 (active) |
| Cc1ccccc1C(=O)N1N=C(Nc2ccccc2)SC1(C)C | 88.7 | 1 (inactive) | 2 (active) | 0 (inactive) | 0.0455 (inactive) | 0.1 (inactive) | 0.158 (inactive) |
| Nc1ncnc2c1ncn2C[C@@H](O)[C@@H](O)C(=O)O | 63.7 | 0 (inactive) | 0 (inactive) | 0 (inactive) | 0.1 (inactive) | 0.189 (inactive) | 0.222 (inactive) |
| COc1ccccc1C(C)NCC(=O)Nc1cc(C(F)(F)F)ccc1Cl (configuration not stated) | 67.7 | 0 (inactive) | 0 (inactive) | 0 (inactive) | 0.15 (inactive) | 0.135 (inactive) | 0.278 (inactive) |
| CC1COC2(CCN(c3nc(=O)c4cc(C(F)(F)F)cc([N+](=O)[O-])c4s3)CC2)O1 (configuration not stated) | 80 | 1 (inactive) | 0 (inactive) | 0 (inactive) | 0.136 (inactive) | 0.25 (inactive) | 0.291 (inactive) |
| Cc1ccc2nc(C)c(-c3ccn(Cc4ccccc4)n3)n2c1 | 95.7 | 3 (active) | 4 (active) | 4 (active) | < 0 (inactive) | < 0 (inactive) | 0.111 (inactive) |
| O=C1[C@@H](Oc2ccccc2)[C@@H](c2ccc(Cl)cc2)N1CCn1cnc2c(NCc3ccccc3)ncnc21 | 68.1 | 3 (active) | 4 (active) | 4 (active) | 0.136 (inactive) | 0.1 (inactive) | 0.158 (inactive) |
| COc1cccc(OCC(=O)c2ccc(Br)cc2)c1 | 101 | 0 (inactive) | 0 (inactive) | 0 (inactive) | 0.182 (inactive) | 0.2 (inactive) | 0.127 (inactive) |
| COC(=O)C1=C(C)NC(C)=C(C(=O)OC(C)C)C1c1cccc2nonc12 (configuration not stated) | 63.2 | 2 (active) | 0 (inactive) | 0 (inactive) | 0.15 (inactive) | 0.189 (inactive) | 0.111 (inactive) |
| CC(=O)NC[C@@H]1CN(c2ccc(N3CCOCC3)c(F)c2)C(=O)O1 | 94.2 | 0 (inactive) | 0 (inactive) | 0 (inactive) | 0.227 (inactive) | 0.2 (inactive) | 0.182 (inactive) |
| Nc1ncnc2c1ncn2[C@@H]1O[C@H](COS(=O)(=O)NC(=O)c2ccccc2O)[C@@H](O)[C@H]1O | 113 | 0 (inactive) | 0 (inactive) | 0 (inactive) | 0.1 (inactive) | 0.111 (inactive) | 0.125 (inactive) |
